# Bioassay records as filed in PubChem.
# rTrxR1 inhibitor – blocks rat thioredoxin reductase 1; recombinant rTrxR1, NADPH fluorescence consumption, selenite substrate; O89049; Potency, µM (series often up to 114 µM), without a hit: at the top dose activity change, negative = inhibition, actives largely listed as inhibitors; hit rate 1% among 390,000; also: nearly all actives have a fitted effect of over 65% in size
# Target sequence (O89049 whole entry, looked up): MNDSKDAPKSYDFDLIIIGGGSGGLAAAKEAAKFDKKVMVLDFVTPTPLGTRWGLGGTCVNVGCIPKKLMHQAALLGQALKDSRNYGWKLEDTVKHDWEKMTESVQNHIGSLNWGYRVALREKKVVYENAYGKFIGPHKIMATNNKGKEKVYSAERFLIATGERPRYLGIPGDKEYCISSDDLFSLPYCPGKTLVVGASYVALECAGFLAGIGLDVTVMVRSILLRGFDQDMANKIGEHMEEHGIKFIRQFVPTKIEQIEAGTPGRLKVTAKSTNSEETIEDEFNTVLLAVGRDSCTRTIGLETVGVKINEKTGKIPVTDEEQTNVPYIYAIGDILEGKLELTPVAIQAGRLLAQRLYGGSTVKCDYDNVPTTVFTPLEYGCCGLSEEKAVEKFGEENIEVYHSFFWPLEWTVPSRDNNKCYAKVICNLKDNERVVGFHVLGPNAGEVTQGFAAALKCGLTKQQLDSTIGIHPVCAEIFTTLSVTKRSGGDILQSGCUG
#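 Rat TrxR1 (90 nM in the dispensed reagent) was pre-reduced with 400 uM NADPH for 5 min at room temperature, then incubated with compound for 15 min. After 400 uM selenite was added, NADPH fluorescence (Ex 340/Em 450 nm) was followed for 8 min.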
# GALK inh – blocks human galactokinase activity; Purified GALK, Kinase-Glo residual ATP luminescence; Potency, µM (doses to about 57.5 µM), inactives show top-dose activity change, negative = inhibition, usual class: inhibitors; hit rate 0.007% among 270,000; AID 1868; P51570
#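 Quantitative HTS: GALK 5 nM, ATP 35 uM, galactose 100 uM, 1 h room temperature, then luciferase-based ATP detection.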
# TrxR1 substrate – rat thioredoxin reductase 1 substrate activity; Potency, µM (highest dose often 114 µM), inactives show top-dose activity change, negative = substrate turnover; AID 588456; O89049; purified TrxR1 substrate turnover, NADPH consumption readout; hit rate 0.01% among 390,000; also: nearly all actives have a fitted effect of over 50% in size
#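 Rat TrxR1, dispensed at 90 nM, was prereduced with 400 uM NADPH (final) for 5 min at ~22 deg C, then incubated with compound 15 min before 400 uM selenite. A first-read NADPH fluorescence drop versus no-compound background flagged substrates.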
# USP2a block – inhibitors of human ubiquitin-specific protease USP2a. O75604. USP2 core, Ub-CHOP2 coupled fluorogenic reporter, 485/531. Potency, µM (top dose mostly 38.3 µM), for the others: at the highest dose activity change, negative = inhibition, usual class: inhibitors. hit rate 0.01% among 330,000;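 also: plate controls were DMSO wells for no effect and full inhibition by NEM control for full effect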
#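 USP2 core (10nM final) preincubated 30min RT with compound in 20mM Tris-HCl pH 8.0, 2mM CaCl2, 2mM beta-mercaptoethanol, 0.05% CHAPS; 25nM Ub-CHOP2 plus 25nM reporter substrate added, fluorescence (Ex485/Em531) read after 60min.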
# RGS4 inhibitor – inhibitors of human regulator of G protein signaling 4. Potency, µM (doses to about 114 µM), for the others: top-dose activity change, negative = inhibition, most hits filed as inhibitors. hit rate 0.039% among 390,000. P49798. AID 504845. Transcreener GDP fluorescence polarization, RGS4-accelerated GTP hydrolysis; also: nearly all actives have a fitted effect of over 75% in size
#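 MLSMR compounds (23 nl, pin-transferred) preincubated 10 min at room temperature with a 500nM (2x) first reagent, then RGS4 at 900nM (2x) plus Transcreener GDP mix added; fluorescence polarization (620/688 nm) read before and after 90 min at 30 °C.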
# Eya2 inh – Eya2 (human) phosphatase inhibition. hit rate 0.006% among 330,000. Potency, µM (doses to about 76.9 µM), inactives show at the highest dose activity, negative = inhibition, hits mostly inhibitors. O00167. recombinant Eya2, OMFP fluorescence dephosphorylation (OMFP is methylfluorescein phosphate)
#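 Eya2 protein (added as 0.2 uM solution) was preincubated with compound for 10 min at ambient temperature in 50 mM HEPES pH 7.5, 50 mM NaCl, 5 uM MgCl2, 0.05% BSA, 1 mM DTT. OMFP (added at 50 uM) then reacted 10 min; fluorescence read at 485/525 nm.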
# Active calls of the source: *; ? = inconclusive; · = no result shown; [ ] = dose if it differs, or a comment. A selection: hits, their analogues and other compounds. The true share with any hit is near 1%. Calls follow the shape of the dose curve; as a rule, active = well fitted curve in the direction sought with a large enough effect; inconclusive = small, poorly fitted or top-dose-only effect, or another doubt; inactive = no such curve, though single readings can be large; an effect the other way counts as inactive or inconclusive. Unless noted, % is scaled to controls: 0 for no effect and ±100 for the full control effect; potency is read from the fitted curve at half-maximal effect.
SMILES,rTrxR1 inhibitor,GALK inh,TrxR1 substrate,USP2a block,RGS4 inhibitor,Eya2 inh
O=C(O)c1ccccc1NC(c1ccccc1)c1ccc2cccnc2c1O (stereo not drawn),?,·,9.9%[11.4 µM],·,?,·
CC(=O)Nc1ccc(NC(=O)CSc2ccc(-c3ccco3)nn2)cc1,?,-1.3%,20.8%,1.4%,-7.5%,3.2%
Cc1c(C2(c3cc(C(C)C)c(O)c(Br)c3C)OS(=O)(=O)c3ccccc32)cc(C(C)C)c(O)c1Br,-35.2%,·,-12.9%,·,·,·
COCCOC(=O)c1c(C)nc(SCC(=O)Nc2ccc(OC)cc2)c(C#N)c1-c1ccco1,0.8%,-2.5%,-2.3%,-6.8%,2.2%[11.4 µM],7.2%
CCOC(=O)c1sc(S(C)=O)c2c1CCc1conc1-2 (stereo not drawn),31.6µM*,·,1.1%,-0.6%,-48.5%,13.4%
Cc1ccc(-c2ccc(CCC(=O)O)n2-c2ccc(C(=O)O)cc2)cc1,?,3.1%,9.6%[57.1 µM],-0.2%,-33.5%,-8.3%
NS(=O)(=O)c1ccc(NC(=O)/C=C/c2ccco2)cc1,17.8µM*,-2.7%,-13.8%,3.6%,10.3%,3.8%
Cc1ccccc1N1C(=O)CC(Sc2nnc(-c3ccccc3)o2)C1=O (stereo not drawn),?,-0.5%,12.0%[57.1 µM],2.9%,-9.2%,11.5%
Cc1ccc(-c2c(C(=O)N3CCN(c4cccc(C)c4)C(C)C3)oc(=O)c3ccccc23)cc1 (stereo not drawn),28.2%,·,5.8%,·,-20.3%,·
Nc1ccc2c(c1)C/C(=C/c1ccco1)C2=O,56.2µM*,4.5%,-4.9%,7.2%,-53.2%,6.4%
CN(CCCC1CCCC1)C(=O)CC1C(=O)NCCN1Cc1cccc(F)c1F (stereo not drawn),39.8µM*,4.3%,9.4%,-0.9%,0.1%,-6.9%
CC(C)(CO)Cc1cc(C(C)(C)C)c(O)c(C(C)(C)C)c1,?,·,?,1.0%,?,-13.4%
Cc1nc(SCC(=O)c2ccccc2)c(C#N)c(-c2ccco2)c1C(=O)NCc1ccco1,50.1µM*,-0.2%,15.2%,-5.9%,?,-5.2%
CN(C)Cc1cc(C(C)(C)C)c(O)c(C(C)(C)C)c1,8.91µM*,-3.0%,11.6%[57.1 µM],0.9%,1.3%[11.4 µM],6.9%
COc1ccc(C(=O)NC(=S)Nc2ccc(S(=O)(=O)Nc3cc(C)on3)cc2)cc1OC,?,-0.4%,9.1%,2.9%,-32.6%,-4.2%
Cn1cnc([N+](=O)[O-])c1Sc1nnc(-c2cccnc2)n1C,0.631µM*,1.6%,6.2%[57.1 µM],1.2%,4.0%,19.0%
O=C(Nc1nnc(Cc2ccccc2)s1)C1CCN(C(=O)c2cccs2)CC1,24.5%,·,3.2%,·,8.9%,·
O=C(C[n+]1cccc2cccc(O)c21)c1ccc(F)cc1,-8.7%,·,0.7%,·,·,·
CC1(C)CC(=O)C(C2C3=C(CC(C)(C)CC3=O)Oc3ccccc32)C(=O)C1 (stereo not drawn),56.2µM*,-1.2%,-6.4%,2.6%,-7.5%,?
O=C(/C=C/c1ccco1)Nc1ccc2c(c1)OCO2,70.8µM*,6.3%,-13.2%,-0.9%,14.1%,5.6%
O=S(=O)(c1ccc(Cl)cc1)N1CCN(c2nc(-c3ccc(F)cc3)nc3cc(Cl)ccc23)CC1,22.5%,·,2.1%,·,-14.9%,·
C(=C\c1cnc2ccccc2n1)/c1ccc2c(c1)OCO2,25.1%,·,5.0%,·,·,·
N#C/C(=C\c1coc2ccc(O)cc2c1=O)C(=O)Nc1nc2ccccc2s1,14.1µM*,?,-2.6%,30.0%,?,?
COc1ccc(Br)cc1[C@@H]1Nc2ccc(C(=O)O)cc2[C@@H]2C=CC[C@@H]21,-19.5%,·,-0.2%,·,-34.5%,·
N#C/C(=C/c1ccc(N2CCOCC2)o1)c1nc2ccccc2[nH]1,-20.4%[57.1 µM],-0.3%,5.0%[57.1 µM],?,-46.9%,?
SMILES,rTrxR1 inhibitor,GALK inh,TrxR1 substrate,USP2a block,RGS4 inhibitor,Eya2 inh
CC1(C)CC(=O)C(C(c2ccc(Br)cc2)C2C(=O)CC(C)(C)CC2=O)C(=O)C1,7.94µM*,3.4%,10.4%,-0.2%,?,-7.6%
O=C(c1cc(-c2ccco2)nc2ccccc12)N1CCN(Cc2ccccc2)CC1,39.8µM*,·,109.1%,0.3%,8.6%,1.4%
Cc1cc(S(=O)(=O)C(CNC(=O)c2ccc(OC(C)C)cc2)c2cccs2)ccc1F (stereo not drawn),3.0%[57.1 µM],·,-8.2%[57.1 µM],·,20.3%,·
O=[N+]([O-])c1ccc(-c2ccc(/C=N/O)o2)cc1,10.3%[57.1 µM],-1.6%,5.8%[57.1 µM],0.6%,-4.2%,3.4%
O=C(Cc1ccc(Br)cc1)NO,7.6%,·,5.2%,·,·,·
CCN1c2ccccc2NC2N=C(OC)C(c3ccccc3)C21 (stereo not drawn),20µM*,0.1%,2.8%,0.4%,-47.0%,-16.0%
